The record followed here is PubChem BioAssay (EPA / NIEHS).

For assay [1], the target named is AR (gene 367) (UniProt P10275). In words: ACEA_AR_antagonist_80hr: ACEA Biosciences xCELLigence Real-Time Cell Analysis on Androgen Receptor Antagonism for Proliferation (AID 2283787).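 Also: 22Rv1 human prostate cancer cells with growth followed by electrical impedance; hits lower the impedance growth signal relative to DMSO.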 The method in brief:
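Measures real-time proliferation of 22Rv1 prostate cancer cells by electrode impedance at 80 hours after dosing. Test articles ran at eight concentrations (1:4 steps, top 100 uM final) in biological duplicate.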

Assay [2] in a line: ATG_M_06_XSP1: Attagene TRANS-FACTORIAL Multi-Species (XSP1) HepG2 Assay for M06 Transcription Factor (Internal Marker) (AID 2283790). In outline: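 This background-control readout tracks M06 reporter mRNA, measured by RT-PCR and capillary electrophoresis. HepG2 cells transiently carrying the GAL4-UAS reporter panel were dosed for 24 h with 3 nM 6-alpha-fluorotestosterone added for partial AR stimulation; increases were scored relative to DMSO.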

A short description of assay [3]: ATG_M_61_XSP1: Attagene TRANS-FACTORIAL Multi-Species (XSP1) HepG2 Assay for M61 Transcription Factor (Internal Marker) (AID 2283797). The method in brief:
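Background-control readout: reporter transcripts measured by RT-PCR and capillary electrophoresis 24 h after dosing transiently transfected HepG2 multi-reporter cells, with 3 nM 6-alpha-fluorotestosterone present. Fitted in the positive direction relative to DMSO.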

In assay [4] the target is Nuclear receptor subfamily 1 group I member 2 (Mus musculus) (UniProt O54915). The experiment in a line: ATG_mPXR_XSP1: Attagene TRANS-FACTORIAL Multi-Species (XSP1) HepG2 Assay for mouse Pregnane X Receptor (PXR) (AID 2283803). The method in brief: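 Transiently transfected HepG2 cells expressing a receptor-Gal4 chimera drive a GAL4-UAS reporter; 3 nM 6-alpha-fluorotestosterone included. Reporter mRNA read 24 h post-dose by RT-PCR and capillary electrophoresis; gain of signal relative to DMSO.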

Assay [5] relates to turtle Thyroid Hormone Receptor, alpha (TRa), gene 101949057. The experiment in a line: ATG_trTRa_XSP1: Attagene TRANS-FACTORIAL Multi-Species (XSP1) HepG2 Assay for turtle Thyroid Hormone Receptor, alpha (TRa) (AID 2283806). In outline:
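After 24 h chemical exposure, reporter transcripts were measured by RT-PCR with fluorescent primer extension, HpaI digestion and capillary electrophoresis. Cells were transiently transfected HepG2 expressing exogenous NR-Gal4 chimeras; medium contained 3 nM 6-alpha-fluorotestosterone; fitted upward relative to DMSO.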

The target of assay [6] is zebrafish Thyroid Hormone Receptor alpha (TRa), thraa (gene 30670) (UniProt Q98867). In words: ATG_zfTRa_XSP1: Attagene TRANS-FACTORIAL Multi-Species (XSP1) HepG2 Assay for zebrafish Thyroid Hormone Receptor alpha (TRa) (AID 2283807). The method in brief: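 Reporter transcripts driven by a chimeric zebrafish TRa–Gal4 protein were measured by RT-PCR with fluorescent labelling and capillary electrophoresis. These came from transiently transfected HepG2 cells after 24 h chemical exposure, with 3 nM 6-alpha-fluorotestosterone added; baseline was DMSO.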

For assay [7], the target named is human Thyroid hormone Receptor beta (TRb), THRB (gene 7068) (UniProt P10828). In words: ATG_hTRb_XSP1: Attagene TRANS-FACTORIAL Multi-Species (XSP1) HepG2 Assay for human Thyroid hormone Receptor beta (TRb) (AID 2283808). The method in brief: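 Readout is reporter mRNA induction measured by RT-PCR, fluorescent labelling and capillary electrophoresis, fitted upward relative to DMSO. Transiently transfected human HepG2 cells expressing NR-Gal4 chimeras were dosed for 24 h, medium containing 3 nM 6-alpha-fluorotestosterone.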

Assay [8] concerns the target zebrafish Thyroid Hormone Receptor beta (TRb), thrb (gene 30607) (UniProt Q9PVE4). In words: ATG_zfTRb_XSP1: Attagene TRANS-FACTORIAL Multi-Species (XSP1) HepG2 Assay for zebrafish Thyroid Hormone Receptor beta (TRb) (AID 2283809). In outline:
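HepG2 cells transiently transfected with multiplexed GAL4-UAS reporter units expressing chimeric zebrafish TRb–Gal4. Dosed 24 h with 3 nM 6-alpha-fluorotestosterone present; reporter mRNA measured by RT-PCR, HpaI digestion and capillary electrophoresis; gain of signal versus DMSO.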

Assay [9] in a line: ATG_M_06_XSP2: Attagene TRANS-FACTORIAL Multi-Species (XSP2) HepG2 Assay for M06 Transcription Factor (Internal Marker) (AID 2283811).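 Also: hits are increases in signal above the DMSO baseline.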 In outline: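 Readout: fluorescent reporter-mRNA peaks by capillary electrophoresis after RT-PCR and HpaI digest, scored upward relative to DMSO. Transfected HepG2, 24 h chemical exposure, with 3 nM 6-alpha-fluorotestosterone and 1.5 nM norgestrel added.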

For assay [10], the system named is turtle Estrogen Receptor (ERa), gene 101933533. In words: ATG_trERa_XSP2: Attagene TRANS-FACTORIAL Multi-Species (XSP2) HepG2 Assay for turtle Estrogen Receptor (ERa) (AID 2283812).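 Also: actives raise reporter signal above DMSO so AC50 reflects agonist activity.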 The method in brief: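 Readout is reporter mRNA quantified by RT-PCR with capillary electrophoresis after 24 h compound exposure, increase relative to DMSO. Uses transiently transfected human HepG2 liver cells carrying a chimeric turtle ERa-Gal4 receptor driving GAL4-UAS reporters.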

The target in assay [11] is GAL4 Transcription Factor (Internal Marker), GAL4 (gene 855828) (UniProt P04386). In words: ATG_GAL4_XSP2: Attagene TRANS-FACTORIAL Multi-Species (XSP2) HepG2 Assay for GAL4 Transcription Factor (Internal Marker) (AID 2283814).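 Also: GAL4 reporter mRNA background control in MRTU transfected cells not a receptor target.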 The method in brief:
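Background-control readout: gain-of-signal fitted against DMSO. After 24 h exposure of transfected HepG2 (MRTU, GAL4-UAS reporters; 3 nM 6-alpha-fluorotestosterone, 1.5 nM norgestrel present), transcripts quantified by RT-PCR and capillary electrophoresis fluorescence.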

For assay [12], the target named is Estrogen receptor beta (Homo sapiens) (UniProt Q92731). In words: ATG_hERb_XSP1: Attagene TRANS-FACTORIAL Multi-Species (XSP1) HepG2 Assay for human Estrogen Receptor (ESR2) (AID 2283788). The method in brief: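 Transient MRTU transfection of HepG2; ERβ–GAL4 TRANS format; 24 h dosing; 3 nM 6α-fluorotestosterone co-added; RNA → RT-PCR → 6-FAM primer extension → CE; activity vs DMSO.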

The nature of assay [13]: ATG_M_32_XSP1: Attagene TRANS-FACTORIAL Multi-Species (XSP1) HepG2 Assay for M32 Transcription Factor (Internal Marker) (AID 2283799). The method in brief: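 Reporter transcripts from the M32 internal-control unit measured by RT-PCR, FAM labelling, HpaI digestion and capillary electrophoresis after 24 h compound exposure of transfected HepG2, 3 nM 6-alpha-fluorotestosterone included; DMSO baseline, positive-direction fit.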

In assay [14] the target is Peroxisome proliferator-activated receptor gamma (Homo sapiens) (UniProt P37231). The experiment in a line: ATG_hPPARg_XSP1: Attagene TRANS-FACTORIAL Multi-Species (XSP1) HepG2 Assay for human Peroxisome Proliferator-activated Receptor gamma (PPARg) (AID 2283800). The method in brief: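 Reporter mRNA induction, measured by RT-PCR with capillary electrophoresis 24 h after dosing, scored as gain over DMSO. Transfected HepG2 cells express exogenous NR-Gal4 chimeras driving GAL4-UAS reporters; medium includes 3 nM 6-alpha-fluorotestosterone.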

The subject of assay [15] is zebrafish Peroxisome Proliferator-activated Receptor gamma (PPARg), gene 557037. In words: ATG_zfPPARg_XSP1: Attagene TRANS-FACTORIAL Multi-Species (XSP1) HepG2 Assay for zebrafish Peroxisome Proliferator-activated Receptor gamma (PPARg) (AID 2283801). In outline:
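Trans-activation readout of chimeric zebrafish PPARg–GAL4 in transiently transfected human HepG2 cells, 24 h chemical exposure (medium includes 3 nM 6-alpha-fluorotestosterone). Reporter transcripts measured by RT-PCR and capillary electrophoresis, fitted as gain over DMSO.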

In assay [16] the target is mouse Peroxisome Proliferator-activated Receptor gamma (PPARg), Pparg (gene 19016) (UniProt P37238). The experiment in a line: ATG_mPPARg_XSP1: Attagene TRANS-FACTORIAL Multi-Species (XSP1) HepG2 Assay for mouse Peroxisome Proliferator-activated Receptor gamma (PPARg) (AID 2283802). In outline: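 Readout is reporter mRNA induction, measured by RT-PCR with 6-FAM labelling, HpaI digestion and capillary electrophoresis, 24 h post-dose relative to DMSO. Transient multi-reporter transfection of human HepG2 with mouse PPARg–GAL4 fusion; 3 nM 6-alpha-fluorotestosterone included.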

A short description of assay [17]: ATG_XTT_Cytotoxicity_XSP1: Cytotoxicity Assessment in the Attagene TRANS-FACTORIAL Multi-Species (XSP1) HepG2 Assay (AID 2283810). The method in brief: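 XTT viability readout taken at 24 hours post-dosing in HepG2 liver cells co-treated with 3 nM 6-alpha-fluorotestosterone. Signal loss relative to DMSO controls reflects cytotoxicity.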
The target of assay [18] is Estrogen receptor beta (Homo sapiens) (UniProt Q92731). The experiment in a line: ATG_hERb_XSP2: Attagene TRANS-FACTORIAL Multi-Species (XSP2) HepG2 Assay for human Estrogen Receptor (ERb) (AID 2283813).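 Also: actives raise reporter mRNA above DMSO so AC50 reflects agonist induction.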 The method in brief: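 Transient TRANS reporter system in HepG2: after 24 h of chemical, RNA is reverse-transcribed, reporter cDNA amplified, FAM-labelled and sized by capillary electrophoresis. Induction of the human ERb-Gal4 reporter is measured relative to DMSO.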

Each structure is given as a SMILES string. Inconclusive results are not listed. Active and inactive are the calls of the source. The calls were made as follows: active = hit-call score of the fitted dose curve at least 0.9, where 1 is the maximum; inconclusive = response in the unintended direction; inactive = score below 0.9.

Sequence of Estrogen receptor beta (Homo sapiens) (Q92731 whole entry, looked up, the tested form may be a part): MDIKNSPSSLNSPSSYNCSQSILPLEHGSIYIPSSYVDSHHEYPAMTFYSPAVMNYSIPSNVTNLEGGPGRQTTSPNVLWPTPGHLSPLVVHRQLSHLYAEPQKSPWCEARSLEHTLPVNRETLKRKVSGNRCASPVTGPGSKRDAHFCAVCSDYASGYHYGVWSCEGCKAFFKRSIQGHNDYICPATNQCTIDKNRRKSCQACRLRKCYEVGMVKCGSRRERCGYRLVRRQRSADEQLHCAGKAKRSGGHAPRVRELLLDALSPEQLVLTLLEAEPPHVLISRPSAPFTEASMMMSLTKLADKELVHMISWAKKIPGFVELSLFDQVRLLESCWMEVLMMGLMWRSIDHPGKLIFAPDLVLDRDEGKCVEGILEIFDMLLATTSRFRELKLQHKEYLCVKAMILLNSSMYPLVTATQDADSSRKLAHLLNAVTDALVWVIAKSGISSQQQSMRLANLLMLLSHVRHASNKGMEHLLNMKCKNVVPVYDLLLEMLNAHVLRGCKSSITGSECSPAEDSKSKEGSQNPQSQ
Sequence of Nuclear receptor subfamily 1 group I member 2 (Mus musculus) (O54915 whole entry, looked up, the tested form may be a part): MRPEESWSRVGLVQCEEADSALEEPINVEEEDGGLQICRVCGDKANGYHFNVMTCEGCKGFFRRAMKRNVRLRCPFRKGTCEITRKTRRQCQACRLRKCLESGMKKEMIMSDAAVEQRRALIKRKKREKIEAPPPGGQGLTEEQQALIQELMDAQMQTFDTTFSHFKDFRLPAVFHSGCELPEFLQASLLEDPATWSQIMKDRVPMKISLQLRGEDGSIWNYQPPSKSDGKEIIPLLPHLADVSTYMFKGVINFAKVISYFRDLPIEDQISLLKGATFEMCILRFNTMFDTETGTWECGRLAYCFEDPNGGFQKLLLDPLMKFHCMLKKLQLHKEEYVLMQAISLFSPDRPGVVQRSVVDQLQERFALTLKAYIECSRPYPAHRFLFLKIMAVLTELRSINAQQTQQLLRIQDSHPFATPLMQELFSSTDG
Sequence of AR (gene 367) (P10275 whole entry, looked up): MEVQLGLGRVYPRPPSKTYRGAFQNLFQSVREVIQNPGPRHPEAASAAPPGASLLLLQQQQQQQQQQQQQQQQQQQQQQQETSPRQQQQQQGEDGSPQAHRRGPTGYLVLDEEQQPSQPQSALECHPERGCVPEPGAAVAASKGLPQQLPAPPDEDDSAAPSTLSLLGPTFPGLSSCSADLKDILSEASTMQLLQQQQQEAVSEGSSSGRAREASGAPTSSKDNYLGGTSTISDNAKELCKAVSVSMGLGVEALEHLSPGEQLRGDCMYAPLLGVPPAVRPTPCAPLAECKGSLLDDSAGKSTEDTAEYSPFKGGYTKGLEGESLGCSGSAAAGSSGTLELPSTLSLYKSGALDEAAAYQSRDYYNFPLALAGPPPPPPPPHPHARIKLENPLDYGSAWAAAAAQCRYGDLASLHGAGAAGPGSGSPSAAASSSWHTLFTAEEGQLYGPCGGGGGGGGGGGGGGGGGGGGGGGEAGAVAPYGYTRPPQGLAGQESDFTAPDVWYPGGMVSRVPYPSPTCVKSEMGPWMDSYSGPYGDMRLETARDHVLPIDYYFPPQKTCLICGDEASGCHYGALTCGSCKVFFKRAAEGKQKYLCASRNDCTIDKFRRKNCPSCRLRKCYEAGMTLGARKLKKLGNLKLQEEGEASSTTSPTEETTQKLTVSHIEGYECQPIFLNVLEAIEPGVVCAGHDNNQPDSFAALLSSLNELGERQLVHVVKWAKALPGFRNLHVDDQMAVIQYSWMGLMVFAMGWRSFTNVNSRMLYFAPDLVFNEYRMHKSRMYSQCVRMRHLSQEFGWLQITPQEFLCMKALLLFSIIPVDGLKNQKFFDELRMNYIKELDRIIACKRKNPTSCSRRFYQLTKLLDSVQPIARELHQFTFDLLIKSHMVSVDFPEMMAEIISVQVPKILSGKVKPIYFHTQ
Sequence of zebrafish Thyroid Hormone Receptor alpha (TRa), thraa (gene 30670) (Q98867 whole entry, looked up, the tested form may be a part): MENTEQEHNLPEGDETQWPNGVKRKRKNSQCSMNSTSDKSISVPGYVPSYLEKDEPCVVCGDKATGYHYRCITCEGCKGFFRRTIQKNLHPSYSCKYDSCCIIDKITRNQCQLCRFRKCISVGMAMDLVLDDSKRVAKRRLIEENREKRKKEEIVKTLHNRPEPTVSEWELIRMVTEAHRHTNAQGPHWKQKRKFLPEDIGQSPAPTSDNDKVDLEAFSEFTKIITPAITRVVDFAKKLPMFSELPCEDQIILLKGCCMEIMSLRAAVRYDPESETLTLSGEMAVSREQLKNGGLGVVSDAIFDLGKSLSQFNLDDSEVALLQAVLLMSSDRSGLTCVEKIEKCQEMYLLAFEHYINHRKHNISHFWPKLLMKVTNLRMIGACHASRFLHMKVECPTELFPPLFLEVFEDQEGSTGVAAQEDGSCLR
Sequence of zebrafish Thyroid Hormone Receptor beta (TRb), thrb (gene 30607) (Q9PVE4 whole entry, looked up, the tested form may be a part): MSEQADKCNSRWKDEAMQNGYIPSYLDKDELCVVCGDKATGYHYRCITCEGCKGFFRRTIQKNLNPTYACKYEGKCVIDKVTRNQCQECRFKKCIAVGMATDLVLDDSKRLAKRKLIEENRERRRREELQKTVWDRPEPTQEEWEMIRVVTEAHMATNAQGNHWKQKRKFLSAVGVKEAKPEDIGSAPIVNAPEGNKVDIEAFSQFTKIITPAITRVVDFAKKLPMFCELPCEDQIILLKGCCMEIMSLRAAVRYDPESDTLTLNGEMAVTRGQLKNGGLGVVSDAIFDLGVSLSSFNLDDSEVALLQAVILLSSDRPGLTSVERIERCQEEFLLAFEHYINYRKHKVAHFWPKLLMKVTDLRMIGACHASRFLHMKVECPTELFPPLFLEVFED
Sequence of Peroxisome proliferator-activated receptor gamma (Homo sapiens) (P37231 whole entry, looked up, the tested form may be a part): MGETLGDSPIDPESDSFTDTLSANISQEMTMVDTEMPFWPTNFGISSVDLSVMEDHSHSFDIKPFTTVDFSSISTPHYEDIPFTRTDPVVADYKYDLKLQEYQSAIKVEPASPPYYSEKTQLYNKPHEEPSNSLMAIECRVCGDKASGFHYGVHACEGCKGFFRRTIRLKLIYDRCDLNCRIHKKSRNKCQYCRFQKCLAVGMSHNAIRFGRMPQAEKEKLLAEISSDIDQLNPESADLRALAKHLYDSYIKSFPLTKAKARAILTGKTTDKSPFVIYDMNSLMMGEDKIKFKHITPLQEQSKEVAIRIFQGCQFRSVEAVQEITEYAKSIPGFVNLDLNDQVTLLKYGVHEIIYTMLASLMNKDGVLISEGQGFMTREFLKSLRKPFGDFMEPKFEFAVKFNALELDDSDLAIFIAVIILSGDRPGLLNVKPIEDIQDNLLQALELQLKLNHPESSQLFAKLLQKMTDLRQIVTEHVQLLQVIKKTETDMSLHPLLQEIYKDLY
Sequence of mouse Peroxisome Proliferator-activated Receptor gamma (PPARg), Pparg (gene 19016) (P37238 whole entry, looked up, the tested form may be a part): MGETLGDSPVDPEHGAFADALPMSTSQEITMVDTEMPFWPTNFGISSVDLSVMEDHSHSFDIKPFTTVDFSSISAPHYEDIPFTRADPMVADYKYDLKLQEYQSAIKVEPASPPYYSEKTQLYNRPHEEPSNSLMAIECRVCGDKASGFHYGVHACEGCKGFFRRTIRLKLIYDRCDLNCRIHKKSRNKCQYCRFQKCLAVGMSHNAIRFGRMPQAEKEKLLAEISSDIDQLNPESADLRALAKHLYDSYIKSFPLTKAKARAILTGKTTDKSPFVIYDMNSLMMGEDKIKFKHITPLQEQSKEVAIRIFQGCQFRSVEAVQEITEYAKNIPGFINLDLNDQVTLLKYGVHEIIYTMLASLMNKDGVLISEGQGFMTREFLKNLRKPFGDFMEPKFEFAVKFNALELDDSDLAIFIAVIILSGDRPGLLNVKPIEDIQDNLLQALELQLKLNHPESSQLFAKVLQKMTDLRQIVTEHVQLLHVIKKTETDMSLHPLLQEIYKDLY
Sequence of GAL4 Transcription Factor (Internal Marker), GAL4 (gene 855828) (P04386 whole entry, looked up, the tested form may be a part): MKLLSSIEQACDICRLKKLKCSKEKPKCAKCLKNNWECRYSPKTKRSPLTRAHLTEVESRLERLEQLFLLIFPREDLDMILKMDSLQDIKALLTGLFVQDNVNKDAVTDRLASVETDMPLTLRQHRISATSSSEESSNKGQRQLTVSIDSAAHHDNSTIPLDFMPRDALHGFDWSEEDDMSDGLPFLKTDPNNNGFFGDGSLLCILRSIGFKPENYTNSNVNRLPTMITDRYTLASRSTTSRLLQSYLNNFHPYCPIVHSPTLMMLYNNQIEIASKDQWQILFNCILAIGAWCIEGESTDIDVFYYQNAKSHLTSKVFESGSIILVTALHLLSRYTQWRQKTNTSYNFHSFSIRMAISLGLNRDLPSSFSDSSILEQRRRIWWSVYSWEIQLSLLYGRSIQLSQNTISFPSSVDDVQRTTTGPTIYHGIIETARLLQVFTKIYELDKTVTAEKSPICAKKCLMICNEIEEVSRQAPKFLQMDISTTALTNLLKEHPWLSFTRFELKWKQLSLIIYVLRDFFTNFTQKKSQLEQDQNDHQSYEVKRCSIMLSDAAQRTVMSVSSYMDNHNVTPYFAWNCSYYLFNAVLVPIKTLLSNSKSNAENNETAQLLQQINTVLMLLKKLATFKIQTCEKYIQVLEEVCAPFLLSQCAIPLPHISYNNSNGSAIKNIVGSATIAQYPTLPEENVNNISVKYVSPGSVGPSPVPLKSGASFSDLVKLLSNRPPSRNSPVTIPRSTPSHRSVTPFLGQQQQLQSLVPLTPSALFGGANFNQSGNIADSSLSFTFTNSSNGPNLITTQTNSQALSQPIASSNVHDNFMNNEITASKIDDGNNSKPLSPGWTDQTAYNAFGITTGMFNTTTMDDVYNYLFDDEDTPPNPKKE

Regarding `CCCOc1nn(C(=O)NS(=O)(=O)c2ccccc2C(=O)OC)c(=O)n1C`, the compound was classed as inactive in [1].
Take `C#CC(C)(C)NC(=O)c1cc(Cl)cc(Cl)c1`: the result in assay [2], in [3], in [5], in assay [6], in [7] and in [8] was inactive. Further, the result in assay [9], in assay [10] and in assay [11] was inactive. The half-maximal activity concentration (AC50) (in general, the midpoint of the concentration-response curve, whichever way the signal moves) in assay [4] is 13.3 µM (active).
Consider `CCOC(=O)COc1cc(-c2nn(C)c(OC(F)F)c2Cl)c(F)cc1Cl`, for which the AC50 in assay [1] was 28.1 µM (active).
Same read-out and setting: to `CC(C)=CC1C(C(=O)OCN2C(=O)C3=C(CCCC3)C2=O)C1(C)C` (centres undefined) belongs 69.8 µM (active).
As to `COP(=O)(OC)SCn1c(=O)oc2cc(Cl)cnc21`, the AC50 in [1] is 21.7 µM (active).
Still for that read-out and setting: the figure for `CCc1cccc(CC)c1N(COC)C(=O)CCl` is 63.9 µM (active).
Regarding `CCc1cccc(C)c1N(C(=O)CCl)C(C)COC` (centres undefined), the half-maximal activity concentration (AC50) in assay [12] is 4.14 µM (active); in assay [14], 5.37 µM (active); in [16], 25.5 µM (active); in [4], 3.28 µM (active). In addition, the call in [2], in assay [3], in assay [13], in assay [15], in assay [5] and in assay [6] was inactive. Also, the outcome in [8], in assay [17], in [9], in assay [10], in assay [18] and in assay [11] was inactive.
For the compound `C#CCC1=C(C)C(OC(=O)C2C(C=C(C)C)C2(C)C)CC1=O` (centres undefined), the result in assay [12], in [2], in [3], in assay [13], in assay [6] and in [7] was inactive. The result in [8], in assay [17], in assay [9] and in assay [18] was inactive. Also, the AC50 in [14] was 27.2 µM (active); in [16], 26.7 µM (active); in [4] it was 0.32 µM (active).
